Only a selection was taken, and hits are over-represented in it overall.
RT RNaseH block: HIV-1 RT RNase H inhibitors, primary screen, biochemical, fluorescence; Gag-Pol polyprotein (Human immunodeficiency virus type 1 group M subtype B (isolate …; RT-RNase H RNA/DNA duplex cleavage; inhibition, % at 10 µM; 65,000 compounds, 1.9% hits; in the data active = inhibition above about 50%
RmlC RmlD mix: RmlC and RmlD coupled enzyme inhibitors, primary screen, biochemical, 384-well, compound mixtures, retest | RmlC/RmlD coupled enzyme inhibition, 384-well mixture HTS | inhibition, % at 5.5 µM | 110,000 compounds, 0.39% hits; in the data active = inhibition above about 30%, passing the limit was not always enough
Of the large screens only hits and unclear results are named; the others gave an inactive call.

CC[n+]1c(P(=O)([O-])c2ccccc2)[nH]c2ccccc21	none (no result: RT RNaseH block)
Clc1ccc(Cl)c(-c2nn3c(Cn4cnc5ccccc54)nnc3s2)c1	none
N#CC1=C2SCN(Cc3ccco3)CN2C(=O)CC1c1cccc2ccccc12 (stereo not drawn)	RT RNaseH block 56.5
COc1ccc(OC)c(N2Cc3cc(C)c(C)cc3C2)c1	RT RNaseH block 62
C/C(N)=C(/C#N)C(=O)CN1CCCCC1	none
Cc1ccsc1C(C(=O)NC1CCCCC1)N(C(=O)c1csnn1)C1CC1 (stereo not drawn)	none
O=C(NCc1ccccn1)c1coc(=O)c(Br)c1	RmlC RmlD mix 34
CCOC(=O)c1c(C)n(C)c2cc(Br)c(C)cc12	none (no result: RT RNaseH block)
COCCNC(=O)C1Nc2ccc(C(F)(F)F)cc2C2C=CCC12 (stereo not drawn)	none (no result: RT RNaseH block)
C[C@H]1[C@@H](OC(=O)CCC(=O)O)O[C@@H]2OC3(C)CC[C@H]4[C@H](C)CC[C@@H]1[C@@]24OO3	none (no result: RT RNaseH block)
CCN(CC)CCCN1C(=O)C(=O)/C(=C(/O)c2ccccc2)C1c1ccccn1 (stereo not drawn)	none (no result: RmlC RmlD mix)
N[C@H]1CONC1=O	none (no result: RT RNaseH block)
OCC[C@H]1C[C@@H](O)[C@H](O)[C@@]2(CCCO2)O1	none (no result: RT RNaseH block)
Cc1cc(C)cc(OCC(=O)Nc2ccccc2C(=O)NCc2ccco2)c1	RT RNaseH block 60
CCOC(=O)c1ccc2c(c1)C1C=CCC1C(C(=O)O)N2 (stereo not drawn)	RT RNaseH block 52.4
C=Cc1c(C)c2cc3[nH]c(cc4nc(cc5nc(cc1[nH]2)C(C)=C5CCC(=O)O)C(CCC(=O)O)=C4C)c(C)c3C=C	RmlC RmlD mix 42.9 (no result: RT RNaseH block)
Nn1c(SC/C=C/c2ccccc2)nnc1-c1ccncc1	RT RNaseH block 52 (no result: RmlC RmlD mix)
CCOC(=O)c1nn(-c2ccc(OC)cc2)c(=O)c2c(N)scc12	RT RNaseH block 75
CCOC(=O)c1sc(C)c2c1NC(c1ccc(Cl)cc1)NC2=O (stereo not drawn)	none (no result: RT RNaseH block)
O=C(NCCOc1ccccc1)c1ncn[nH]1	none
O=c1c2sc3nc(N4CCOCC4)c4c(c3c2ncn1Cc1ccco1)CCCC4	none (no result: RmlC RmlD mix)
O=C(Nc1ccc2oc(-c3ccccc3Cl)nc2c1)c1ncn[nH]1	none
CCOC(=O)c1sc2nc(SCC(=O)NCc3ccco3)n(Cc3ccccc3)c(=O)c2c1C	RT RNaseH block 66 (no result: RmlC RmlD mix)
Cc1ccc2nc3c(cc(C(=O)NCCCn4ccnc4)n3C)c(=O)n2c1	RmlC RmlD mix 61.6
COc1ccccc1N1C(=O)CC(Sc2nccc(C)n2)C1=O (stereo not drawn)	RT RNaseH block 60.2
CCOc1ccc(N2C(=O)CC(Sc3nccc(C)n3)C2=O)cc1 (stereo not drawn)	none
Cc1cc(C)n2nc(C(=O)NCc3ccccc3)nc2n1	none (no result: RT RNaseH block)
O=c1nc2s/c(=C\c3ccco3)c(=O)n2nc1Cc1ccc(F)cc1	RT RNaseH block 53
COc1ccc(CN(CCCN2CCOCC2)C(=O)Nc2ccccc2)cc1OC	none
CC1=C(C)[N+](=O)C2CCCCC2N1[O-] (stereo not drawn)	none
O=C(NCN1C(=O)C2C3C=CC(C3)C2C1=O)Nc1nccs1 (stereo not drawn)	RT RNaseH block 54.6
COc1ccc(CN(CCN2CCOCC2)C(=O)c2c(F)cccc2F)cc1OC	RT RNaseH block 62
COc1ccc(-n2nnnc2SCC(=O)N2CCOCC2)cc1	none
COc1ccc(N2CCN(Cc3cc(=O)oc4ccc(Cl)cc34)CC2)cc1	none
CCN(CC)c1cccc(OC2=NS(=O)(=O)c3ccccc32)c1	RT RNaseH block 55
COc1cccc(C2/C(=C(/O)c3ccncc3)C(=O)C(=O)N2CCCN2CCOCC2)c1OC (stereo not drawn)	none (no result: RmlC RmlD mix)
COc1cc(-c2nnc(SC/C=C/c3ccccc3)n2N)cc(OC)c1OC	none (no result: RT RNaseH block)
O=C(CCCCCn1c(=S)[nH]c2cc3c(cc2c1=O)OCO3)N1CCN(Cc2ccccc2)CC1	RT RNaseH block 68
CN1CCN(c2ncnc3c2sc2nc(N4CCCC4)c4c(c23)CC(C)(C)OC4)CC1	none (no result: RmlC RmlD mix)
C#CCNC(=O)C1=C[C@H](C(C)(C)C)C[C@H](OCCCCO)O1	none (no result: RT RNaseH block)
O=C(Nc1nc(-c2cc3ccccc3oc2=O)cs1)c1ccco1	none
COc1ccc(-c2csc(NC(C)c3nc4cc(Cl)c(Cl)cc4n3CCCO)n2)cc1 (stereo not drawn)	none (no result: RT RNaseH block)
CCOC(=O)c1c(C)c(C(=O)NCc2ccccn2)c(C)n1CC	none
COc1ccc2nc3oc(C(=O)N4CCN(c5cccc(Cl)c5)CC4)cc3cc2c1	none
CCOC(=O)N1CCC(NC(=O)c2ccc3c(c2)N(Cc2ccc(C)cc2)CCS3)CC1	none (no result: RT RNaseH block)
Cc1ccc(NC(=O)Cc2ccc(F)cc2)cc1	none (no result: RT RNaseH block)
CCn1c(=O)n(CC)c2cc(S(=O)(=O)Nc3cc(C)cc(C)c3C#N)ccc21	none (no result: RT RNaseH block)
Cc1ccc(-c2nc3s/c(=C\c4ccco4)c(=O)n3n2)cc1	none
COc1ccc(F)cc1CN1CCN(c2cc(C)nc3c4c(C)cc(C)nc4nn23)CC1	RmlC RmlD mix 50
